Measurements as given in PubChem BioAssay (NCATS).
Where “and” joins values, the source holds several entries; their conditions need not be identical. Equal values may be shown once. Records with an inconclusive call do not appear. Calls of active or inactive are those of the source. Unless noted, calls follow the shape of the dose curve; as a rule, active = well fitted curve in the direction sought with a large enough effect; inconclusive = small, poorly fitted or top-dose-only effect, or another doubt; inactive = no such curve, though single readings can be large; an effect the other way counts as inactive or inconclusive.

What was measured:
[1] = Cell Viability - N2a (AID 540); details: N2a mouse neuroblastoma cell viability; activity change, negative = cytotoxicity: at 92.2 µM (top of the series); also: potency is read from the fitted curve at half-maximal effect; nearly all actives have a fitted effect of over 45% in size
Outline: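 Cytotoxicity was scored as loss of cellular ATP in N2a cells, a mouse neuroblastoma line. Compounds are applied in a qHTS concentration series for 40 hr at 37 °C.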

[2] = Cellular Toxicity (caspase-3) Jurkat (AID 655); details: Jurkat caspase-3 activation, luminescence; caspase-3 activation: at 92.2 µM (top of the series), DMSO = 0%, tamoxifen = 100%;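 also: cells exposed to compound for 16 h at 37 °C before reading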
Outline: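 Jurkat cells (5000/well) in complete medium were treated with compounds for 16 hr at 37 °C, then Caspase-Glo 3/7 luminescence was read after 20 min at room temperature. Data normalized to DMSO (basal) and 100 uM tamoxifen (100%); AC50 from Hill fit.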

[3] = Cellular Toxicity (caspase-3) Hek293 (AID 664); details: HEK293 caspase-3 activation, DMSO = 0%, 100 µM tamoxifen = 100%; at 92.2 µM (top of the series);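 also: cells exposed to compound for 16 h at 37 °C before readout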
Outline: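 qHTS, HEK293 (human embryonic kidney), 16 h cpd exposure in complete medium. Caspase-3/7 activation = luminescence increase; normalized to DMSO/100 uM tamoxifen; Hill-fit AC50.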

[4] = MultiTox-Fluor Cytotoxicity Assay - LYMP1-002 - Dead Cells (AID 960);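 also: cells exposed to compound for 16 h at 37 °C; 0% = DMSO and 100% = tetraoctylammonium bromide; nearly all actives have a fitted effect of over 60% in size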
Outline: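 Cells were plated, rested 5 hr, then treated with compound dilution series for 16 hr at 37 C. After adding substrate reagent and 60 min at room temperature, dead-cell protease fluorescence gave concentration-response curves fitted by the Hill equation.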

[5] = Cell Viability - LYMP2-018 (AID 985);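 also: potency is read from the fitted curve at half-maximal effect; compound exposure lasted 24 hr at 37 °C; nearly all actives have a fitted effect of over 50% in size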
Outline: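 Seed 2500 lymphoblastoid cells per well, incubate 5 hr at 37 C, add compound and incubate 24 hr at 37 C, add CellTiter-Glo, wait 30 min at room temperature, then read luminescence.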

[6] = Cell Viability - LYMP2-020 (AID 986);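 also: potency is read from the fitted curve at half-maximal effect; cells exposed to compound for 24 h at 37 °C; nearly all actives have a fitted effect of over 55% in size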
Outline: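 Seed 2500 cells per well and incubate 5 hr at 37 C. Add compounds at a concentration series and incubate 24 hr at 37 C. Add CellTiter-Glo, wait 30 min at RT, read luminescence, and fit a Hill curve for AC50.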

[7] = Cell Viability - LYMP2-024 (AID 988); also: nearly all actives have a fitted effect of over 60% in size; also: potency is read from the fitted curve at half-maximal effect;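 as to activity change, negative = cytotoxicity: plate controls were DMSO only for no effect and 92 µM tetraoctylammonium bromide for full effect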
Outline: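 qHTS cytotoxicity, human lymphoblastoid line, complete medium; 24 h cpd treatment, 37 C; CellTiter-Glo ATP luminescence readout; tetraoctylammonium bromide positive control; AC50 via Hill fit.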

[8] = Cell Viability - LYMP2-026 (AID 989);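 also: cells exposed to compound for 24 h at 37 °C; nearly all actives have a fitted effect of over 50% in size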; also: potency is read from the fitted curve at half-maximal effect
Outline: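 Cells are seeded at 2500 per well and held 5 hr at 37 C. Compounds are added in concentration series for 24 hr, then CellTiter-Glo reagent is applied and luminescence read.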

[9] = Cell Viability - LYMP1-002 - Assay at 24 hr (AID 993); also: potency is read from the fitted curve at half-maximal effect; as to activity change, negative = cytotoxicity: % is scaled to controls: 0 for no effect and ±100 for the full control effect
Outline: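 Acute toxicity is measured as concentration-dependent loss of cellular ATP in a human lymphoblastoid line (Coriell LYMP1-002) after 24 h treatment in complete medium. ATP is quantified by luciferase luminescence and AC50 derived by Hill modelling.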

[10] = Cell Viability - LYMP1-002 - Assay at 40 hr (AID 994); also: nearly all actives have a fitted effect of over 60% in size; also: potency is read from the fitted curve at half-maximal effect
Outline: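 Cells are plated at 2500 per well and rested 5 hr at 37 C. Compounds are added and incubated 40 hr at 37 C. CellTiter-Glo reagent is added for 30 min at room temperature before luminescence is read.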

[11] = molecular target: Nuclear receptor ROR-gamma (Homo sapiens) (UniProt P51449); assay: qHTS assay for small molecule antagonists of the retinoid-related orphan receptor gamma (ROR-gamma) signaling pathway (AID 651802); also: potency is read from the fitted curve at half-maximal effect; nearly all actives have a fitted effect of over 60% in size
Outline: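 Steps: cells dispensed; compound or DMSO transferred by pin tool; doxycycline added to induce the ROR response element-driven luciferase; plates held 16hr at 37C; ONE-Glo added and luminescence measured.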

[12] = qHTS assay for cell viability of HEK293 cells (AID 743288); details: ATP luminescence (CellTiter-Glo), 18 h; max response: stronger effect = lower value; also: potency is read from the fitted curve at half-maximal effect; nearly all actives have a fitted effect of over 50% in size
Outline: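 After 18 h compound exposure at 37 C, parental HEK293 cells (2,000/well) are lysed with CellTiter-Glo and luminescence is read following 30 min at room temperature.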

[13] = Cell Viability - BJ (AID 421; calls by dose curve;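 also: potency is read from the fitted curve at half-maximal effect; cells exposed to compound for 40 hours at 37 °C before readout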); details: BJ fibroblast viability, qHTS
Outline: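 Cytotoxicity as drop in intracellular ATP (CellTiter-Glo, 20 min RT) after 40 hr compound exposure of BJ fibroblasts at 37 °C. Titrations scaled between DMSO and 100 uM tamoxifen, Hill-fitted for AC50.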

[14] = Cell Viability - MRC5 (AID 434; calls by dose curve;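 also: potency is read from the fitted curve at half-maximal effect; potency reflects cytotoxicity seen as loss of intracellular ATP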); details: MRC5 lung fibroblast viability, qHTS
Outline: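 AC50 values come from Hill-equation fits of intracellular ATP loss, measured by CellTiter-Glo luminescence. Normal lung fibroblasts (MRC5) had 40 hr compound treatment at 37 C, normalized between DMSO and 100 uM tamoxifen.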

[15] = Cell Viability - SK-N-SH (AID 435; calls by dose curve;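 also: potency is read from the fitted curve at half-maximal effect; compound exposure lasted 40 h at 37 °C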); details: SK-N-SH neuroblastoma cell viability qHTS
Outline: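 SK-N-SH human neuroblastoma cells (1500/well) were exposed to compounds in complete medium for 40 h at 37 °C, and intracellular ATP was then measured by CellTiter-Glo luminescence. AC50 was taken from Hill fits, normalized to DMSO and 100 uM tamoxifen.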

[16] = Cell Viability - Renal Proximal Tubule (AID 545); details: renal proximal tubule cells viability, primary cells of rat origin; activity change, negative = cytotoxicity: at 91.7 µM (top of the series); also: nearly all actives have a fitted effect of over 40% in size
Outline: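 Primary rat renal proximal tubule cells (1000/well) were treated with compounds for 40 hr at 37 °C in complete medium. Intracellular ATP was measured by CellTiter-Glo luminescence, and AC50 values came from Hill-equation fits of concentration-response data.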

[17] = molecular target: Estrogen receptor (Homo sapiens) (UniProt P03372); assay: qHTS assay for small molecule agonists of estrogen receptor alpha signaling (AID 588514; calls by dose curve; also: potency is read from the fitted curve at half-maximal effect; nearly all actives have a fitted effect of over 70% in size)
Outline: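 Efficacy is expressed against 20 nM 17-beta-estradiol (100%) and DMSO basal (0%); EC50 from Hill equation. Assay: beta-lactamase reporter in ER-alpha-UAS-bla HEK 293 cells, 18 h compound incubation, CCF4 detection.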

[18] = molecular target: Glucocorticoid receptor (Homo sapiens) (UniProt P04150); assay: qHTS assay for small molecule agonists of glucocorticoid receptor signaling (AID 588532; active = well fitted curve in the direction sought with a large enough effect in the signal ratio, with a control signal flat; the % refers to the signal ratio;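 also: 100% = dexamethasone at 0.1 µM and 0% = DMSO only wells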); details: HeLa MMTV-bla, beta-lactamase ratio, agonist, 18 h; stronger effect = higher value; percent of dexamethasone control, DMSO zero
Outline: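 Quantitative HTS using CellSensor MMTV-bla HeLa cells in charcoal/dextran-treated serum; compounds tested up to 92 uM. After 18 h at 37 C, CCF4 dye reported reporter induction.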

[19] = molecular target: Glucocorticoid receptor (Homo sapiens) (UniProt P04150); assay: qHTS assay for small molecule antagonists of glucocorticoid receptor signaling (AID 588533; active = well fitted inhibition curve with a large enough effect in the signal ratio, with a control signal flat, not every such curve was filed as active; the % refers to the signal ratio;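 also: cells stimulated with 2 nM dexamethasone as agonist; % is scaled to controls: 0 for no effect and ±100 for the full control effect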)
Outline: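 Antagonist-mode qHTS: compound titrations added to GRE-bla HeLa cells, then dexamethasone 2 nM final; 18 h, 37 C. CCF4 FRET fluorescence normalized to dexamethasone and DMSO; IC50 from Hill fit.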

[20] = qHTS assay for small molecule antagonists of peroxisome proliferator-activated receptor delta signaling (AID 588535); details: HEK293T PPARd-UAS-bla, beta-lactamase FRET ratio, 18 h; 460 nm channel;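 also: cells co-treated with a PPAR-delta agonist as stimulator during compound exposure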
Outline: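 Titrations were run on PPAR-delta-UAS-bla HEK293T cells in charcoal/dextran-stripped serum, incubated 18 h at 37 C. CCF4 fluorescence (460/530 nm) after 2 h RT; Hill equation yields IC50 and maximal response.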

Chain of Glucocorticoid receptor (Homo sapiens) (P04150 whole entry, looked up): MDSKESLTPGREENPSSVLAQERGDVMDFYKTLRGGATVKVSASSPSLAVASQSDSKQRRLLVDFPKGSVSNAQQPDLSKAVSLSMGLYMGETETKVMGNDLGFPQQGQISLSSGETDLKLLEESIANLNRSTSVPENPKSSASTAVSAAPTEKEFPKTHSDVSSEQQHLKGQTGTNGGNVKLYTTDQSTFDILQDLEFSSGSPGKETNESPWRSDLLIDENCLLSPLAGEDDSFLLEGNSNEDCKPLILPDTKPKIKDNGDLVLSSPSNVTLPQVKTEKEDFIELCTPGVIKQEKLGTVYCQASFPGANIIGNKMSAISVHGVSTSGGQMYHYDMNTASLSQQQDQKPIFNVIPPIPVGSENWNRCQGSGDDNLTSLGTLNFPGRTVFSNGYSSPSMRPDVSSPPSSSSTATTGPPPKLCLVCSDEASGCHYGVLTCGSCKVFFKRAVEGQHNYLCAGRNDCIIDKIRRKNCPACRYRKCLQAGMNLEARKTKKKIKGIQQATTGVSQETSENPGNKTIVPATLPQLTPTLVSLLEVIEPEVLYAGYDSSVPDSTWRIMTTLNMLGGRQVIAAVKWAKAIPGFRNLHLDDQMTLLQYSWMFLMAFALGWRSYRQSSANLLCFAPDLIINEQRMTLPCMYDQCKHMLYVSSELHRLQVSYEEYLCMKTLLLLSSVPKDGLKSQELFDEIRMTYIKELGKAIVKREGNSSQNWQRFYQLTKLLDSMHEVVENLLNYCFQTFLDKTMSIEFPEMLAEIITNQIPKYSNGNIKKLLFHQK
Chain of Nuclear receptor ROR-gamma (Homo sapiens) (P51449 whole entry, looked up): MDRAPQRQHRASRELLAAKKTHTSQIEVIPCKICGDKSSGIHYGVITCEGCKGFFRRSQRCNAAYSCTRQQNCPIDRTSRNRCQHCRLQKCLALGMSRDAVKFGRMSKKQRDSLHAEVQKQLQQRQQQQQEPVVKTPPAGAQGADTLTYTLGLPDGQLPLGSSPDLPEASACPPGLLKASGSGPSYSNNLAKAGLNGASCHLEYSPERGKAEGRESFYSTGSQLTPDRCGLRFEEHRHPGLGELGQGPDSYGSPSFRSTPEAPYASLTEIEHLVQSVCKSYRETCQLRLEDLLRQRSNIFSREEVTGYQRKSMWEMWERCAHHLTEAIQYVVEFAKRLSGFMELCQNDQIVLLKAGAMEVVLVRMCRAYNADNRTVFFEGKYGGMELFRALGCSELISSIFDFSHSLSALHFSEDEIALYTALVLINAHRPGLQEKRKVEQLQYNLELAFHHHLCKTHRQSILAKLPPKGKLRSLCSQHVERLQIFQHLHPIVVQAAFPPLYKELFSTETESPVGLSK
Chain of Estrogen receptor (Homo sapiens) (P03372 whole entry, looked up): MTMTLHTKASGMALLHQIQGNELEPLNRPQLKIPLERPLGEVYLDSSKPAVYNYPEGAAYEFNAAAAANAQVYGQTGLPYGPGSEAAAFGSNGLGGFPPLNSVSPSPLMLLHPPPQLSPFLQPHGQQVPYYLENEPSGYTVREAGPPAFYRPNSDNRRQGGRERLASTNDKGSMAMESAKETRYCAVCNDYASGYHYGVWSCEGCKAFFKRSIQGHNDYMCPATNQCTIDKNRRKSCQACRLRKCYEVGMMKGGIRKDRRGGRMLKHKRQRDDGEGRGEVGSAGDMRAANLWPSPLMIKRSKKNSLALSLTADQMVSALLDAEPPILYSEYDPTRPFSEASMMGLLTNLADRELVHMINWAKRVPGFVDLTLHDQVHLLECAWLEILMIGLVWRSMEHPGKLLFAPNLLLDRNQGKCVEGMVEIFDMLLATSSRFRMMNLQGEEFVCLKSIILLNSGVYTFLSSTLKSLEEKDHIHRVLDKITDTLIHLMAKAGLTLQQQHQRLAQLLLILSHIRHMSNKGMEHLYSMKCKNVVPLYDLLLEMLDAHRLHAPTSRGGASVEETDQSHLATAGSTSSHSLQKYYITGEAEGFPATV

N=C1C=CC(=C(c2ccc(N)cc2)c2ccc(N)cc2)C=C1
inactive: Potency [2] | caspase-3 activation [3] -1.95% | Potency [4]
active: Potency [1] 3.98 µM | Potency [5] 7.94 µM | Potency [6] 3.98 µM | Potency [7] 7.94 µM | Potency [8] 7.94 µM | Potency [9] 12.6 µM | Potency [10] 15.8 µM | Potency [11] 6.68 µM | Potency [12] 31.6 µM

CC(CCC(=O)O)(c1ccc(O)cc1)c1ccc(O)cc1
inactive: Potency [13] > 92 µM | Potency [14] > 92 µM | Potency [15] > 92 µM | Potency [16] | Potency [7] | Potency [8] | Potency [9] | Potency [10] | activation [18] 3.51% and -3.34% | Potency [19]
active: Potency [17] 12.6 µM
-42.6% and 42.4%: max response [20]
